# The supplement of paper PMC9262897, “Low-cost anti-mycobacterial drug discovery using engineered E. coli” (Nature Communications, 2022)
# Counter-ions that a name gives are not always drawn. ± gives the standard deviation of the averaged measurements.
# Test system: E. coli TESEC Mtb Alr
# Assay: growth (OD600 after 10 h); higher = more growth (less inhibition)
# Conditions: arabinose 1000000 nM; compound 0.1 mM; raw OD600 reference: median of DMSO wells 0.193, cell-free background 0.041
# Procedure: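 TESEC Mtb Alr E. coli, or the Alr+ wild-type control, in 384-well plates with Prestwick library compounds at 0.1 mM and 1% DMSO, across arabinose induction levels of 1E3 to 1E7 nM. Growth is read as OD600 after 10 h at 37 °C in triplicate biological replicates.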
row,SMILES,growth
1,CCCCCCCCNC(C)C(O)c1ccc(SC(C)C)cc1 (configuration not stated) [Suloctidil],0.0856 ± 0.078
2,CCCc1cc(C(N)=S)ccn1 [Prothionamide],0.174 ± 0.014
3,CCC[C@@H]1C[C@@H](C(=O)N[C@@H]([C@H]2O[C@H](SC)[C@H](O)[C@@H](O)[C@H]2O)[C@@H](C)O)N(C)C1 [Lincomycin hydrochloride],0.0692 ± 0.0033
4,C[C@]12CC[C@@H]3c4ccc(O)cc4C[C@@H](CCCCCCCCC[S+]([O-])CCCC(F)(F)C(F)(F)F)[C@H]3[C@@H]1CC[C@@H]2O (some centres not stated) [Fulvestrant],0.179 ± 0.012
5,CN(C)CCCSC(=N)N [Dimaprit dihydrochloride],0.201 ± 0.015
6,CN1CCN(c2c(F)cc3c(=O)c(C(=O)O)cn4c3c2SCC4)CC1 [Rufloxacin],0.03957 ± 0.00025
7,CC(=O)OCC(=O)[C@@]1(OC(C)=O)[C@@H](C)C[C@H]2[C@@H]3C[C@H](F)C4=CC(=O)C=C[C@]4(C)[C@@]3(F)[C@@H](O)C[C@@]21C [Diflorasone Diacetate],0.112 ± 0.0026
8,CS(=O)(=O)c1ccc([C@@H](O)[C@@H](CO)NC(=O)C(Cl)Cl)cc1 [Thiamphenicol],0.0395 ± 0.0001
9,CSc1nc2cc(Cl)c(Oc3cccc(Cl)c3Cl)cc2[nH]1 [Triclabendazole],0.0733 ± 0.012
10,CC(C)(CO)C(O)C(=O)NCCCO (configuration not stated) [Panthenol (D)],0.192 ± 0.0077
11,Cc1onc(-c2ccccc2Cl)c1C(=O)N[C@@H]1C(=O)N2[C@@H]1SC(C)(C)[C@@H]2C(=O)O [Cloxacillin sodium salt],0.183 ± 0.0023
12,OCCN(CCO)c1nc(N2CCCCC2)c2nc(N(CCO)CCO)nc(N3CCCCC3)c2n1 [Dipyridamole],0.05417 ± 0.00046
13,CN(C)CCN(Cc1ccc(Cl)cc1)c1ccccn1 [Chloropyramine hydrochloride],0.148 ± 0.0046
14,CCCCOC(=O)c1ccc(N)cc1 [Butamben],0.233 ± 0.0061
15,Nc1c(Br)cc(Br)cc1CN[C@H]1CC[C@H](O)CC1 [Ambroxol hydrochloride],0.1617 ± 0.0016
16,C[C@]12CC[C@@H]3c4ccc(OS(=O)(=O)O)cc4CC[C@H]3[C@@H]1CCC2=O [Estropipate],0.151 ± 0.011

row,SMILES,growth
1,CC(NCCC(c1ccccc1)c1ccccc1)c1ccccc1 (configuration not stated) [Fendiline hydrochloride],0.0386 ± 0.00049
2,C[C@@H]1C[C@H]2[C@@H]3C[C@H](F)C4=CC(=O)C=C[C@]4(C)[C@@]3(F)[C@@H](O)C[C@]2(C)[C@@]1(O)C(=O)COC(=O)C(C)(C)C [Flumethasone pivalate],0.182 ± 0.022
3,COc1cc(C(=O)NC2CCCNC2)cc(OC)c1OC (configuration not stated) [Troxipide],0.191 ± 0.02
4,"COCCc1ccc(OCC(O)CNC(C)C)cc1 (racemic) [Metoprolol-(+,-) (+)-tartrate salt]",0.199 ± 0.0081
5,CC(Oc1c(Cl)cccc1Cl)C1=NCCN1 (configuration not stated) [Lofexidine],0.172 ± 0.0071
6,N#CC(c1ccc(Cl)cc1)c1c(Cl)cc(-n2ncc(=O)[nH]c2=O)cc1Cl (configuration not stated) [Diclazuril],0.0405 ± 0.00045
7,Cc1cc(C(C)(C)CC(C)(C)C)ccc1OCCOCC[N+](C)(C)Cc1ccccc1 [Methyl benzethonium chloride],0.04487 ± 0.00031
8,CC(=O)CC(c1ccc([N+](=O)[O-])cc1)c1c(O)c2ccccc2oc1=O (configuration not stated) [Acenocoumarol],0.1675 ± 0.0012
9,COCC1=C(C(=O)OC(C)OC(=O)OC(C)C)N2C(=O)[C@@H](NC(=O)/C(=N\OC)c3csc(N)n3)[C@H]2SC1 (some centres not stated) [Cefpodoxime proxetil],0.166 ± 0.008
10,CC(=O)OCC(=O)[C@@]12OC(C)(C)O[C@@H]1C[C@H]1[C@@H]3C[C@H](F)C4=CC(=O)C=C[C@]4(C)[C@@]3(F)[C@@H](O)C[C@@]12C [Fluocinonide],0.213 ± 0.041
11,COc1ccc([C@@H]2Sc3ccccc3N(CCN(C)C)C(=O)[C@@H]2OC(C)=O)cc1 [Diltiazem hydrochloride],0.139 ± 0.0028
12,CC(=O)N[C@@H](CC(=O)N[C@@H](CCC(=O)O)C(=O)O)C(=O)O [Spaglumic acid],0.198 ± 0.0026
13,Cc1ccnc(NS(=O)(=O)c2ccc(N)cc2)n1 [Sulfamerazine],0.154 ± 0.0069
14,N=c1nc(N2CCCCC2)cc(N)n1O [Minoxidil],0.166 ± 0.0034
15,COc1ccc2c(c1)c(CC(=O)O)c(C)n2C(=O)c1ccc(Cl)cc1 [Indomethacin],0.0963 ± 0.0012
16,CN1CC2c3ccccc3Oc3ccc(Cl)cc3C2C1 (configuration not stated) [Asenapine maleate],0.123 ± 0.0024

# Same assay, conditions: arabinose 10000000 nM; compound 0.1 mM; raw OD600 reference: median of DMSO wells 0.146, cell-free background 0.041
row,SMILES,growth
1,CN1CCCC(n2nc(Cc3ccc(Cl)cc3)c3ccccc3c2=O)CC1 (configuration not stated) [Azelastine HCl],0.1635 ± 0.00076
2,COC(=O)Nc1nc2ccc(SC(C)C)cc2[nH]1 [Methiazole],0.151 ± 0.0024
3,CCCCNC(=O)NS(=O)(=O)c1ccc(C)cc1 [Tolbutamide],0.136 ± 0.0022
4,CS(=O)(=O)OCCCCOS(C)(=O)=O [Busulfan],0.139 ± 0.0018
5,Fc1ccc([C@@H]2CCNC[C@H]2COc2ccc3c(c2)OCO3)cc1 [Paroxetine Hydrochloride],0.0552 ± 0.0014
6,CC1(C)O[C@@H]2C[C@H]3[C@@H]4C[C@H](F)C5=CC(=O)C=C[C@]5(C)[C@H]4[C@@H](O)C[C@]3(C)[C@]2(C(=O)CO)O1 [Flunisolide],0.138 ± 0.0048
7,CNCCc1ccccn1 [Betahistine mesylate],0.164 ± 0.005
8,CC(C(=O)O)c1ccc(C(=O)c2cccs2)cc1 (configuration not stated) [Suprofen],0.138 ± 0.0024
9,CCCCCCCCNC(C)C(O)c1ccc(SC(C)C)cc1 (configuration not stated) [Suloctidil],0.0896 ± 0.085
10,CCCc1cc(C(N)=S)ccn1 [Prothionamide],0.136 ± 0.0019
11,CCC[C@@H]1C[C@@H](C(=O)N[C@@H]([C@H]2O[C@H](SC)[C@H](O)[C@@H](O)[C@H]2O)[C@@H](C)O)N(C)C1 [Lincomycin hydrochloride],0.0731 ± 0.00091
12,C[C@]12CC[C@@H]3c4ccc(O)cc4C[C@@H](CCCCCCCCC[S+]([O-])CCCC(F)(F)C(F)(F)F)[C@H]3[C@@H]1CC[C@@H]2O (some centres not stated) [Fulvestrant],0.137 ± 0.005
13,CN(C)CCCSC(=N)N [Dimaprit dihydrochloride],0.131 ± 0.0034
14,CN1CCN(c2c(F)cc3c(=O)c(C(=O)O)cn4c3c2SCC4)CC1 [Rufloxacin],0.0429 ± 0.0015
15,CC(=O)OCC(=O)[C@@]1(OC(C)=O)[C@@H](C)C[C@H]2[C@@H]3C[C@H](F)C4=CC(=O)C=C[C@]4(C)[C@@]3(F)[C@@H](O)C[C@@]21C [Diflorasone Diacetate],0.17 ± 0.0046
16,CS(=O)(=O)c1ccc([C@@H](O)[C@@H](CO)NC(=O)C(Cl)Cl)cc1 [Thiamphenicol],0.055 ± 0.0011
17,CSc1nc2cc(Cl)c(Oc3cccc(Cl)c3Cl)cc2[nH]1 [Triclabendazole],0.04873 ± 5.8e-05
18,CC(C)(CO)C(O)C(=O)NCCCO (configuration not stated) [Panthenol (D)],0.147 ± 0.0069
19,Cc1onc(-c2ccccc2Cl)c1C(=O)N[C@@H]1C(=O)N2[C@@H]1SC(C)(C)[C@@H]2C(=O)O [Cloxacillin sodium salt],0.144 ± 0.0071
20,OCCN(CCO)c1nc(N2CCCCC2)c2nc(N(CCO)CCO)nc(N3CCCCC3)c2n1 [Dipyridamole],0.135 ± 0.016

row,SMILES,growth
1,CN(C)CCN(Cc1ccc(Cl)cc1)c1ccccn1 [Chloropyramine hydrochloride],0.128 ± 0.006
2,CCCCOC(=O)c1ccc(N)cc1 [Butamben],0.16 ± 0.0031
3,Nc1c(Br)cc(Br)cc1CN[C@H]1CC[C@H](O)CC1 [Ambroxol hydrochloride],0.149 ± 0.0085
4,C[C@]12CC[C@@H]3c4ccc(OS(=O)(=O)O)cc4CC[C@H]3[C@@H]1CCC2=O [Estropipate],0.127 ± 0.0018
5,CC(NCCC(c1ccccc1)c1ccccc1)c1ccccc1 (configuration not stated) [Fendiline hydrochloride],0.04153 ± 0.00035
6,C[C@@H]1C[C@H]2[C@@H]3C[C@H](F)C4=CC(=O)C=C[C@]4(C)[C@@]3(F)[C@@H](O)C[C@]2(C)[C@@]1(O)C(=O)COC(=O)C(C)(C)C [Flumethasone pivalate],0.145 ± 0.012
7,COc1cc(C(=O)NC2CCCNC2)cc(OC)c1OC (configuration not stated) [Troxipide],0.134 ± 0.0027
8,"COCCc1ccc(OCC(O)CNC(C)C)cc1 (racemic) [Metoprolol-(+,-) (+)-tartrate salt]",0.141 ± 0.0035
9,CC(Oc1c(Cl)cccc1Cl)C1=NCCN1 (configuration not stated) [Lofexidine],0.139 ± 0.0016
10,N#CC(c1ccc(Cl)cc1)c1c(Cl)cc(-n2ncc(=O)[nH]c2=O)cc1Cl (configuration not stated) [Diclazuril],0.0479 ± 0.0017
11,Cc1cc(C(C)(C)CC(C)(C)C)ccc1OCCOCC[N+](C)(C)Cc1ccccc1 [Methyl benzethonium chloride],0.04963 ± 0.00035
12,CC(=O)CC(c1ccc([N+](=O)[O-])cc1)c1c(O)c2ccccc2oc1=O (configuration not stated) [Acenocoumarol],0.139 ± 0.0017
13,COCC1=C(C(=O)OC(C)OC(=O)OC(C)C)N2C(=O)[C@@H](NC(=O)/C(=N\OC)c3csc(N)n3)[C@H]2SC1 (some centres not stated) [Cefpodoxime proxetil],0.165 ± 0.0036
14,CC(=O)OCC(=O)[C@@]12OC(C)(C)O[C@@H]1C[C@H]1[C@@H]3C[C@H](F)C4=CC(=O)C=C[C@]4(C)[C@@]3(F)[C@@H](O)C[C@@]12C [Fluocinonide],0.163 ± 0.037
15,COc1ccc([C@@H]2Sc3ccccc3N(CCN(C)C)C(=O)[C@@H]2OC(C)=O)cc1 [Diltiazem hydrochloride],0.139 ± 0.0037
16,CC(=O)N[C@@H](CC(=O)N[C@@H](CCC(=O)O)C(=O)O)C(=O)O [Spaglumic acid],0.143 ± 0.0028
17,Cc1ccnc(NS(=O)(=O)c2ccc(N)cc2)n1 [Sulfamerazine],0.133 ± 0.004
18,N=c1nc(N2CCCCC2)cc(N)n1O [Minoxidil],0.148 ± 0.0099
19,COc1ccc2c(c1)c(CC(=O)O)c(C)n2C(=O)c1ccc(Cl)cc1 [Indomethacin],0.105 ± 0.0024
20,CN1CC2c3ccccc3Oc3ccc(Cl)cc3C2C1 (configuration not stated) [Asenapine maleate],0.164 ± 0.0081
